{"source": "PubChem BioAssay (Tox21)", "note": "Records with an inconclusive call do not appear. The source made the active and inactive calls. Calls come from the whole dose curve; as a rule, active = well fitted curve in the direction sought with a large enough effect in the repeat runs; inconclusive = weak or mixed curves; inactive = no such curve, though single readings can be large; an effect the other way counts as inactive or inconclusive. % is set by controls: 0 for no effect and ±100 for the full control effect.", "data": [{"test_system": "not listed separately", "test": "qHTS assay to identify small molecule antagonists of the constitutive androstane receptor (CAR) signaling pathway - cell viability counter screen (AID 1224837); note: nearly all actives have a fitted effect of over 45% in size", "details": "HepG2-CYP2B6-hCAR viability, CellTiter-Fluor, 23 h, co-treated with 50 nM CITCO; series mostly up to 92.4 µM; activity change, negative = cytotoxicity: at the top concentration", "in_short": "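Counter screen run in HepG2-CYP2B6-hCAR cells: 4 hr settle, compound titration (15 concentrations) with 50 nM CITCO, 23 hr at 37 C/5% CO2, CellTiter-Fluor fluorescence.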", "values": [{"smiles": "COC(=O)Cc1cccc2ccccc12", "activity change, negative = cytotoxicity": "0.498% (inactive)"}, {"smiles": "CC(C)(Cc1c[nH]c2ccccc12)NCC(O)COc1ccccc1C#N", "note": "(configuration not stated)", "activity change, negative = cytotoxicity": "-13% [at 42.5 µM] (inactive)"}, {"smiles": "CCCCCCC/C=C/C=O", "activity change, negative = cytotoxicity": "10% (inactive)"}, {"smiles": "COC(=O)/C=C/C(C)=C\\C=C\\C(C)=C\\C=C\\C=C(C)\\C=C\\C=C(C)\\C=C\\C(=O)O", "activity change, negative = cytotoxicity": "1.8% (inactive)"}, {"smiles": "COc1ccnc2c1CCCCC2S(=O)c1nc2ccccc2[nH]1", "note": "(configuration not stated)", "activity change, negative = cytotoxicity": "1.16% [at 42.5 µM] (inactive)"}, {"smiles": "COC(=O)C(C)(C)C", "activity change, negative = cytotoxicity": "-1.38% (inactive)"}, {"smiles": "NC(=O)c1ccccc1C(N)=O", "activity change, negative = cytotoxicity": "3.68% (inactive)"}, {"smiles": "O=C(C1CCCCC1)N1CC(=O)N2CCCc3ccccc3C2C1", "note": "(configuration not stated)", "activity change, negative = cytotoxicity": "4.66% [at 42.5 µM] (inactive)"}, {"smiles": "O=C1c2ccccc2C(=O)c2c1ccc(O)c2O", "activity change, negative = cytotoxicity": "-9.35% [at 42.5 µM] (inactive)"}, {"smiles": "O=C1c2ccccc2C(=O)C1c1ccc2ccccc2n1", "activity change, negative = cytotoxicity": "-22.3% [at 42.5 µM] (inactive)"}, {"smiles": "CCCCOc1ccc(N)cc1", "activity change, negative = cytotoxicity": "11.1% (inactive)"}, {"smiles": "CC(C)CC(C)(C)C", "activity change, negative = cytotoxicity": "0.672% (inactive)"}, {"smiles": "CC(=O)Nc1ccccc1O", "activity change, negative = cytotoxicity": "5.18% (inactive)"}, {"smiles": "COc1ccc(C(=O)Nc2ccccc2)cc1[N+](=O)[O-]", "activity change, negative = cytotoxicity": "-5.88% (inactive)"}, {"smiles": "Clc1cc(Cl)c2c(c1)N=C1CCCCCN1C2", "activity change, negative = cytotoxicity": "-17.7% [at 42.5 µM] (inactive)"}, {"smiles": "CCCCCCCCCCCCCCCCCCCl", "activity change, negative = cytotoxicity": "3.1% [at 8.39 µM] (inactive)"}, {"smiles": "N#C[C@@H]1CC(F)(F)CN1C(=O)CNC1CC2CCC(C1)N2c1ncccn1", "note": "(some centres not stated)", "activity change, negative = cytotoxicity": "-0.985% (inactive)"}, {"smiles": "COc1ccc(/C(C)=C/C(=O)O)c(OC)c1", "activity change, negative = cytotoxicity": "1.53% [at 42.5 µM] (inactive)"}, {"smiles": "CC(C)(C)c1ccc(CCC=O)cc1", "activity change, negative = cytotoxicity": "1.22% (inactive)"}, {"smiles": "CCCCCCCCCCCCSC#N", "activity change, negative = cytotoxicity": "2.45% (inactive)"}, {"smiles": "Cc1cc(SC2=C(O)C[C@@](CCc3ccc(N)cc3)(C(C)C)OC2=O)c(C(C)(C)C)cc1CO", "activity change, negative = cytotoxicity": "1.87% (inactive)"}, {"smiles": "O=C(N[C@@H](Cc1ccccc1)[C@@H](O)C(=O)N1C[C@@H](O)[C@@H](O)C1)c1cc2cc(Cl)ccc2[nH]1", "activity change, negative = cytotoxicity": "-4.05% (inactive)"}, {"smiles": "C=C[Si](OCC)(OCC)OCC", "activity change, negative = cytotoxicity": "4.24% (inactive)"}, {"smiles": "Sc1nc(S)nc(S)n1", "activity change, negative = cytotoxicity": "4.21% [at 42.5 µM] (inactive)"}, {"smiles": "O=Cc1ccc(Cl)c([N+](=O)[O-])c1", "activity change, negative = cytotoxicity": "1.38% (inactive)"}, {"smiles": "CCCCCCCCCC(C)C=O", "note": "(configuration not stated)", "activity change, negative = cytotoxicity": "2.5% (inactive)"}, {"smiles": "CC1=CC(=C(c2ccc(N)cc2)c2ccc(N)cc2)C=CC1=N", "activity change, negative = cytotoxicity": "-13.7% [at 8.39 µM] (inactive)"}, {"smiles": "CC(C)C/C=C(\\C=O)c1ccccc1", "activity change, negative = cytotoxicity": "-5.46% (inactive)"}, {"smiles": "COc1ccc(/C=C/c2cc(OC)cc(=O)o2)cc1", "activity change, negative = cytotoxicity": "-6.19% [at 42.5 µM] (inactive)"}, {"smiles": "Oc1ccc(CCNCCCCCCNCCc2ccccc2)cc1O", "activity change, negative = cytotoxicity": "-11.2% [at 42.5 µM] (inactive)"}, {"smiles": "Nc1cccc2c(=O)[nH][nH]c(=O)c12", "activity change, negative = cytotoxicity": "-0.127% (inactive)"}, {"smiles": "N#CCCCC(C#N)CCC#N", "note": "(configuration not stated)", "activity change, negative = cytotoxicity": "-2% (inactive)"}]}, {"target": "Nuclear receptor subfamily 1 group I member 3 (Homo sapiens) (UniProt Q14994)", "sequence (Q14994 whole entry, looked up)": "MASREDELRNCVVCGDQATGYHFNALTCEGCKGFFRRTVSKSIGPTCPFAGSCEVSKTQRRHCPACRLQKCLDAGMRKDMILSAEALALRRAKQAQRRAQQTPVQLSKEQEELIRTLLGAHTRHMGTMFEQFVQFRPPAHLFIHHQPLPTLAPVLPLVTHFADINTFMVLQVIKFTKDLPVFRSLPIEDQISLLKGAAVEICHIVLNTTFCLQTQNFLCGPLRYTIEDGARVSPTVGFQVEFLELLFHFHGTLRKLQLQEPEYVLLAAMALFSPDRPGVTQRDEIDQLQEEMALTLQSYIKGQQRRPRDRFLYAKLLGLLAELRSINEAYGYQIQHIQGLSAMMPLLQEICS", "test": "qHTS assay to identify small molecule antagonists of the constitutive androstane receptor (CAR) signaling pathway (AID 1224838); note: nearly all actives have a fitted effect of over 40% in size; note: potency is the fitted concentration of half-maximal effect", "details": "HepG2-CYP2B6-hCAR luciferase, CITCO-stimulated, 24 h; series mostly up to 92.4 µM; activity, negative = inhibition: at the top concentration", "in_short": "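Cell line: HepG2 double-stable for hCAR and CYP2B6-2.2kb reporter. Agonist: CITCO, 50 nM final. Compounds: 15 concentrations, 24 h, 37 C. Detection: ONE-Glo luminescence.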", "values": [{"smiles": "COC(=O)Cc1cccc2ccccc12", "activity, negative = inhibition": "66.5% (inactive)"}, {"smiles": "CCCCCCC/C=C/C=O", "activity, negative = inhibition": "-5.04% (inactive)"}, {"smiles": "COC(=O)/C=C/C(C)=C\\C=C\\C(C)=C\\C=C\\C=C(C)\\C=C\\C=C(C)\\C=C\\C(=O)O", "activity, negative = inhibition": "77.1% (inactive)"}, {"smiles": "COc1ccnc2c1CCCCC2S(=O)c1nc2ccccc2[nH]1", "note": "(configuration not stated)", "activity, negative = inhibition": "158% [at 42.5 µM] (inactive)"}, {"smiles": "COC(=O)C(C)(C)C", "activity, negative = inhibition": "19.4% (inactive)"}, {"smiles": "Cc1ccc(NC(=O)c2ccc(CN3CCN(C)CC3)cc2)cc1Nc1nccc(-c2cccnc2)n1", "activity, negative = inhibition": "287% [at 42.5 µM] (inactive)"}, {"smiles": "NC(=O)c1ccccc1C(N)=O", "Potency": "30.8 µM (active)"}, {"smiles": "O=C1c2ccccc2C(=O)c2c1ccc(O)c2O", "activity, negative = inhibition": "38.8% [at 42.5 µM] (inactive)"}, {"smiles": "O=c1[nH]nc(-c2ccc([N+](=O)[O-])o2)o1", "activity, negative = inhibition": "44.9% (inactive)"}, {"smiles": "O=C1c2ccccc2C(=O)C1c1ccc2ccccc2n1", "activity, negative = inhibition": "226% [at 42.5 µM] (inactive)"}, {"smiles": "CCCCOc1ccc(N)cc1", "activity, negative = inhibition": "114% (inactive)"}, {"smiles": "CC(C)CC(C)(C)C", "activity, negative = inhibition": "165% (inactive)"}, {"smiles": "CC(=O)Nc1ccccc1O", "activity, negative = inhibition": "76.4% (inactive)"}, {"smiles": "COc1ccc(C(=O)Nc2ccccc2)cc1[N+](=O)[O-]", "activity, negative = inhibition": "294% (inactive)"}, {"smiles": "Clc1cc(Cl)c2c(c1)N=C1CCCCCN1C2", "activity, negative = inhibition": "25.3% [at 42.5 µM] (inactive)"}, {"smiles": "Nc1ccccc1Nc1ccccc1", "activity, negative = inhibition": "-20.1% (inactive)"}, {"smiles": "CCCN(C1CCN(C(=O)C2CCNCC2)CC1)[C@@H]1CCc2ccc(OC)cc2C1", "activity, negative = inhibition": "-26.3% (inactive)"}, {"smiles": "CC(C)(C)c1ccc(CCC=O)cc1", "activity, negative = inhibition": "-27% (inactive)"}, {"smiles": "O=Cc1ccc(Cl)c([N+](=O)[O-])c1", "activity, negative = inhibition": "9.08% (inactive)"}, {"smiles": "CCCCCCCCCC(C)C=O", "note": "(configuration not stated)", "activity, negative = inhibition": "58.6% (inactive)"}, {"smiles": "CC1=CC(=C(c2ccc(N)cc2)c2ccc(N)cc2)C=CC1=N", "activity, negative = inhibition": "3.44% [at 8.39 µM] (inactive)"}, {"smiles": "CC(=O)Oc1cccc2c1C(=O)c1c(OC(C)=O)cc(C(=O)O)cc1C2=O", "activity, negative = inhibition": "17.8% [at 42.5 µM] (inactive)"}, {"smiles": "CC(C)C/C=C(\\C=O)c1ccccc1", "activity, negative = inhibition": "-2.39% (inactive)"}, {"smiles": "COc1ccc(/C=C/c2cc(OC)cc(=O)o2)cc1", "activity, negative = inhibition": "59.2% [at 42.5 µM] (inactive)"}, {"smiles": "Oc1ccc(CCNCCCCCCNCCc2ccccc2)cc1O", "activity, negative = inhibition": "6.56% [at 42.5 µM] (inactive)"}, {"smiles": "CCn1nc(Cc2ccccc2)cc1C1CCN(C[C@H]2C[C@H](N(C)[C@@H](C(=O)O)C(C)C)C[C@@H]2c2cccc(F)c2)CC1", "activity, negative = inhibition": "-1.1% (inactive)"}, {"smiles": "Nc1cccc2c(=O)[nH][nH]c(=O)c12", "activity, negative = inhibition": "-0.631% (inactive)"}]}, {"target": "Nuclear receptor subfamily 1 group I member 3 (Homo sapiens) (UniProt Q14994)", "test": "qHTS assay to identify small molecule agonists of the constitutive androstane receptor (CAR) signaling pathway (AID 1224839); note: nearly all actives have a fitted effect of over 15% in size; note: potency is the fitted concentration of half-maximal effect", "details": "HepG2 hCAR CYP2B6-luciferase, agonist mode, 24 h; series mostly up to 92.4 µM; activation: at the top concentration", "in_short": "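Using human hepatoma HepG2 cells engineered with hCAR and a CYP2B6-2.2kb reporter, 15-concentration compound series were incubated 24 h alongside PK11195 at 0.75 uM final, with luminescence quantified afterwards.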", "values": [{"smiles": "COC(=O)Cc1cccc2ccccc12", "Potency": "34.4 µM (active)"}, {"smiles": "CCCCCCC/C=C/C=O", "activation": "6.72% (inactive)"}, {"smiles": "COc1ccnc2c1CCCCC2S(=O)c1nc2ccccc2[nH]1", "note": "(configuration not stated)", "Potency": "23.7 µM (active)"}, {"smiles": "COC(=O)C(C)(C)C", "activation": "3% (inactive)"}, {"smiles": "Cc1ccc(NC(=O)c2ccc(CN3CCN(C)CC3)cc2)cc1Nc1nccc(-c2cccnc2)n1", "Potency": "13.3 µM (active)"}, {"smiles": "O=C1c2ccccc2C(=O)C1c1ccc2ccccc2n1", "Potency": "6.05 µM (active)"}, {"smiles": "CC(C)CC(C)(C)C", "Potency": "63.4 µM (active)"}, {"smiles": "CC(=O)Nc1ccccc1O", "activation": "7.08% (inactive)"}, {"smiles": "CCCN(C1CCN(C(=O)C2CCNCC2)CC1)[C@@H]1CCc2ccc(OC)cc2C1", "activation": "-7.28% (inactive)"}, {"smiles": "CC(C)(C)c1ccc(CCC=O)cc1", "activation": "-7.59% (inactive)"}, {"smiles": "O=Cc1ccc(Cl)c([N+](=O)[O-])c1", "activation": "-2.8% (inactive)"}, {"smiles": "CCCCCCCCCC(C)C=O", "note": "(configuration not stated)", "activation": "11.5% (inactive)"}, {"smiles": "CC1=CC(=C(c2ccc(N)cc2)c2ccc(N)cc2)C=CC1=N", "activation": "-0.508% [at 8.39 µM] (inactive)"}, {"smiles": "CC(C)C/C=C(\\C=O)c1ccccc1", "activation": "8.12% (inactive)"}, {"smiles": "COc1ccc(/C=C/c2cc(OC)cc(=O)o2)cc1", "Potency": "6.26 µM (active)"}, {"smiles": "Oc1ccc(CCNCCCCCCNCCc2ccccc2)cc1O", "activation": "-4.84% [at 42.5 µM] (inactive)"}, {"smiles": "CCn1nc(Cc2ccccc2)cc1C1CCN(C[C@H]2C[C@H](N(C)[C@@H](C(=O)O)C(C)C)C[C@@H]2c2cccc(F)c2)CC1", "activation": "-1.62% (inactive)"}, {"smiles": "Nc1cccc2c(=O)[nH][nH]c(=O)c12", "activation": "-0.594% (inactive)"}]}]}
